An excerpt weighted towards active compounds, which were near 3.8% of everything screened.
tim10-1 inh: growth inhibitors of tim10-1 mutant yeast, primary screen, luminescence, uHTS; AID 463190, 2010; inhibition, % at 20 µM; S. cerevisiae tim10-1 ts strain growth, BacTiter-Glo, 24 h; actives 2.2% (n = 330,000);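 active = inhibition of at least 40%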;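 also: mutant grown at 25 °C; 0% = DMSO wells with yeast and 100% = wells holding no yeast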
Beta2AR agonist: beta2AR agonists driving receptor internalization, primary screen, cell-based, FAP fluorogen, flow cytometry; Am2.2-beta2AR cells; actives 0.43% (n = 340,000); AID 504454, 2011; Beta-2 adrenergic receptor (Homo sapiens), P07550; response, % (no concentration beside the values);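 active = response above a set limit, near 3 SD of response in nonfluorescent compounds, cut at about 42% in these data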
Target sequence (P07550 whole entry, looked up): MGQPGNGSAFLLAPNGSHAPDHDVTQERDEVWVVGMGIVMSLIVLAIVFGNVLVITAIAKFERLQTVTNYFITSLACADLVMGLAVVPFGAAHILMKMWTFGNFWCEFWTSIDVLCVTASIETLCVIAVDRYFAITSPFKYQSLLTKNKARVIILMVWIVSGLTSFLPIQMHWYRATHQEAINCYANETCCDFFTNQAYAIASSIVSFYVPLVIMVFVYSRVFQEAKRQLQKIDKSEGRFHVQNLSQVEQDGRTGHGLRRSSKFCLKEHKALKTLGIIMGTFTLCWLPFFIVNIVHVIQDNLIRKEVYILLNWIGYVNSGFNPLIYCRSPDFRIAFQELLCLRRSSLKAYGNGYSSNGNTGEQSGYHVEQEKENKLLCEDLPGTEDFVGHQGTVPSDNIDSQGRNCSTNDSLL
tim23-1 inh: growth inhibitors of tim23-1 mutant yeast, primary screen, luminescence, uHTS; actives 1.3% (n = 330,000); inhibition, % at 20 µM; S. cerevisiae tim23-1 growth, BacTiter-Glo luminescence, 24 h;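 active = growth inhibition of the mutant yeast at or above 50%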;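 also: temperature-sensitive mutant grown at 25 °C; plate controls were DMSO-treated mutant yeast for no effect and medium wells lacking yeast for full effect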
TIM10 inh: growth inhibitors of isogenic TIM10 control yeast, primary screen, counter-screen for tim10-1 yeast inhibitor project, luminescence, uHTS; inhibition, % at 10 µM; S. cerevisiae TIM10 strain growth, BacTiter-Glo luminescence, 24 h; actives 1.4% (n = 330,000);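 active = inhibition of 40% or more at the single tested concentration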;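 also: wild-type TIM10 isogenic control strain grown at permissive 25 °C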
PfHsp90 yeast 2: growth inhibition of PfHsp90-expressing yeast, primary screen, antimalarial PfHsp90 inhibitor project, S. cerevisiae, BacTiter-Glo luminescence, single point, set 2; BacTiter-Glo ATP, 48 h; yeast lacking PDR1 and PDR3 efflux regulators; AID 504621, 2011; inhibition, % at 9.4 µM; actives 0.32% (n = 310,000);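 active = every replicate shows inhibition above about 80%, whatever the replicate mean, limit read from the data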;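 also: 0% = DMSO neutral controls and 100% = 20 µM radicicol positive controls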
TIM10 conf: growth inhibitors of wild-type TIM10 yeast, confirmation, counter-screen for tim10-1 synthetic lethality project, single concentration, luminescence, S. cerevisiae | inhibition, % at 10 µM | actives 63% (n = 4,600) | AID 463215, 2010 | S. cerevisiae tim10 strain growth, BacTiter-Glo luminescence, 24 h | shares compounds with TIM10 inh;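 active = inhibition of yeast growth at or above a set limit in either of two replicates at 10 µM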;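 also: this counterscreen used the strain with wild-type TIM10; 0% = yeast with DMSO and 100% = medium wells lacking yeast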
Active calls of the source: *; ! = not confirmed by another sample.

Screening CC(C)N(Cc1ccccc1)C(=S)NC(=O)C1(C)CC1(Cl)Cl (stereo unspecified) returned tim10-1 inh 33, Beta2AR agonist -6, tim23-1 inh 19, TIM10 inh 41*, PfHsp90 yeast 2 -8 and TIM10 conf 33*.
For CNc1nc2ccccc2n1/N=C/c1cccc(OC)c1OC the results were tim10-1 inh 30, Beta2AR agonist 0, tim23-1 inh 50, TIM10 inh 48* and TIM10 conf 29.
`COC(=O)c1cccc(NC(=S)Nc2ccc(Cl)c(Cl)c2)c1` gave tim10-1 inh 36, Beta2AR agonist 10, tim23-1 inh 50, TIM10 inh 57*, PfHsp90 yeast 2 14 and TIM10 conf 34*.
Screening Cc1ccc2c(C)c(C(=O)NCCc3ccco3)oc2c1C returned tim10-1 inh 17, Beta2AR agonist -5, tim23-1 inh 24, TIM10 inh 97*, PfHsp90 yeast 2 8 and TIM10 conf 9.
Screening O=C(Nc1ccc(C(=O)N2CCCCC2)cc1)C1=CSCCO1 returned tim10-1 inh 29, Beta2AR agonist -7, tim23-1 inh 27, TIM10 inh 7 and PfHsp90 yeast 2 22.
O=C(NCc1cn(-c2ccccc2)nc1-c1ccc(F)cc1)c1cccc([N+](=O)[O-])c1 was read as tim10-1 inh 33, Beta2AR agonist 10, tim23-1 inh 6, TIM10 inh 41*, PfHsp90 yeast 2 -4 and TIM10 conf 21.
For O=c1c2ccccc2[nH]c(=S)n1Cc1ccc2c(c1)OCO2 the results were tim10-1 inh 7, Beta2AR agonist -11, tim23-1 inh 6, TIM10 inh -1 and PfHsp90 yeast 2 -10.
Screening N/C(=N\OC(=O)/C=C/c1ccccc1Cl)c1ccccn1 returned tim10-1 inh 36, Beta2AR agonist -3, tim23-1 inh 48, TIM10 inh 51*, PfHsp90 yeast 2 -19 and TIM10 conf 55*.
Screening CC(C)(C)NC(=O)C(c1cccs1)N(CC1CCCO1)C(=O)c1ccc(-c2ccccc2)[nH]1 (stereo unspecified) returned tim10-1 inh 25, Beta2AR agonist 3, tim23-1 inh 33, TIM10 inh 42*, PfHsp90 yeast 2 1 and TIM10 conf -11.
Screening O=C(Nc1ccccc1C(=O)NCCc1ccccc1)c1ccco1 returned tim10-1 inh 21, Beta2AR agonist -5, tim23-1 inh 23, TIM10 inh 97*, PfHsp90 yeast 2 -18 and TIM10 conf -10.
Screening O=c1c(Cl)c(N/N=C/c2ccc(Br)cc2)cnn1-c1ccccc1 returned tim10-1 inh 23, Beta2AR agonist -7, tim23-1 inh 36, TIM10 inh 40*, PfHsp90 yeast 2 -44 and TIM10 conf -4.
Screening Cc1cnc(C(=O)OC(C(=O)Nc2cc(C(F)(F)F)ccc2Cl)c2ccccc2)cn1 (stereo unspecified) returned tim10-1 inh 28, Beta2AR agonist -7, tim23-1 inh 29, TIM10 inh 98*, PfHsp90 yeast 2 -3 and TIM10 conf 19.
Screening COc1ccc(-c2nc(CC(=O)Nc3cccc(S(=O)(=O)NC4=NCCC4)c3)cs2)cc1 returned tim10-1 inh 7, Beta2AR agonist -3, tim23-1 inh 1, TIM10 inh 3 and PfHsp90 yeast 2 4.
`Cc1cc(C)c(NC(=S)NCCCSC2CCCCC2)c(C)c1` gave tim10-1 inh 35, Beta2AR agonist 14, tim23-1 inh 18, TIM10 inh 42*, PfHsp90 yeast 2 -8 and TIM10 conf 27.
Screening Cc1c(C)c2ccc(OC(C)C(=O)N3C[C@H]4C[C@@H](C3)c3cccc(=O)n3C4)c(C)c2oc1=O (stereo partly specified) returned tim10-1 inh -13, Beta2AR agonist -6, tim23-1 inh -4, TIM10 inh 59*, PfHsp90 yeast 2 23 and TIM10 conf -7.
`CC(C(=O)Nc1nc(-c2ccc(F)cc2)cs1)N1C(=O)C2CC=CCC2C1=O` (stereo unspecified) gave tim10-1 inh 14, Beta2AR agonist 36, tim23-1 inh 38, TIM10 inh 17 and PfHsp90 yeast 2 -19.
For O=C(O)CCS(=O)(=O)c1cc(Br)cc2c1N(C(=O)C1CC1)CC2 the results were tim10-1 inh 6, Beta2AR agonist -2, tim23-1 inh 12, TIM10 inh 13 and PfHsp90 yeast 2 17.
O=C(Nc1cccc(Cl)c1)c1cnn2cccnc12 was read as tim10-1 inh 23, Beta2AR agonist -3, tim23-1 inh 45, TIM10 inh 52*, PfHsp90 yeast 2 16 and TIM10 conf 35*.
Cc1c(C(=O)NCc2cccnc2)oc2ccc(S(=O)(=O)N3CCCCCC3)cc12 was read as tim10-1 inh 21, Beta2AR agonist 14, tim23-1 inh 26, TIM10 inh 43* and TIM10 conf 21.
COC(=O)C1=C(C(=O)OC)[C@]2([C@H]3CC=CCN[C@@H](Cc4ccccc4)C(=O)N3Cc3ccccc3)C=C[C@H]1O2 was read as Beta2AR agonist -5 and PfHsp90 yeast 2 13.
CSc1ccccc1NC(=S)N/N=C/c1cccn1Cc1cccc(C)c1 was read as tim10-1 inh 38, Beta2AR agonist -6, tim23-1 inh 16, TIM10 inh 37 and PfHsp90 yeast 2 -27.
Screening CN(C)c1ccc(/C=C/C(=O)c2ccc3c(c2)OCCO3)cc1[N+](=O)[O-] returned tim10-1 inh 36, Beta2AR agonist 9, tim23-1 inh 41, TIM10 inh 43*, PfHsp90 yeast 2 -2 and TIM10 conf 25.
For CCCC1=C/C(=C/c2ccc(-c3ccccc3OC)o2)C(=O)O1 the results were tim10-1 inh 28, Beta2AR agonist 7, tim23-1 inh 23, TIM10 inh 17 and PfHsp90 yeast 2 -1.
For Cc1ccccc1C(=O)Nc1scc(-c2ccc(Br)cc2)c1C(=O)O the results were tim10-1 inh 22, Beta2AR agonist 0, tim23-1 inh 47, TIM10 inh 53*, PfHsp90 yeast 2 12 and TIM10 conf 42*.
`NCCNc1ccc(C(=O)N2c3ccccc3Sc3ccccc32)cc1[N+](=O)[O-]` gave tim10-1 inh 17, Beta2AR agonist 8, tim23-1 inh 19, TIM10 inh -1 and PfHsp90 yeast 2 11.
`Cc1ccc(NS(=O)(=O)c2cccc(C(=O)NCC(c3ccco3)N3CCCC3)c2)cc1` (stereo unspecified) gave tim10-1 inh 8, Beta2AR agonist -3, tim23-1 inh 0, TIM10 inh -2 and PfHsp90 yeast 2 0.
For COc1ccc(/C=N/NC(=S)NCC2CCCO2)cc1 (stereo unspecified) the results were tim10-1 inh 31, Beta2AR agonist 9, tim23-1 inh 33, TIM10 inh 44*, PfHsp90 yeast 2 6 and TIM10 conf 20.
CN(C)CCNC(=O)C(=O)NCC1CCCN1S(=O)(=O)c1cccs1 (stereo unspecified) was read as tim10-1 inh 5, Beta2AR agonist -4, tim23-1 inh -3 and TIM10 inh 8.
